High-throughput results as filed in PubChem.
Compounds with a hit are over-represented: about 7.3% of the library has one in this group of screens.
Luc counter = Kinase-Glo luciferase inhibition (counter-screen) | Q27757 | Kinase-Glo luciferase, ATP luminescence, 8 min | Potency, µM (series often up to 38.3 µM), actives largely listed as inhibitors | 200,000 compounds, 0.28% hits | AID 1379; further: nearly all actives have a fitted effect of over 60% in size
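Kinase-Glo luciferase light output from ATP and luciferin was measured with 10 uM ATP, within the enzyme's linear range. Buffer: 50 mM imidazole pH 7.2, 50 mM KCl, 7 mM MgCl2, 0.01% Tween 20, 0.05% BSA; luminescence read after 8 min at ambient temperature.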
FLuc modulator = counter-screen for miR-21 project: firefly luciferase inhibitors or activators. Potency, µM (titrated, usually from 57.5 µM), actives largely listed as inhibitors. purified FLuc, Km substrates, luminescence inhibition. 360,000 compounds, 6.9% hits; further: nearly all actives have a fitted effect of over 55% in size
Target sequence (P08659 whole entry, looked up): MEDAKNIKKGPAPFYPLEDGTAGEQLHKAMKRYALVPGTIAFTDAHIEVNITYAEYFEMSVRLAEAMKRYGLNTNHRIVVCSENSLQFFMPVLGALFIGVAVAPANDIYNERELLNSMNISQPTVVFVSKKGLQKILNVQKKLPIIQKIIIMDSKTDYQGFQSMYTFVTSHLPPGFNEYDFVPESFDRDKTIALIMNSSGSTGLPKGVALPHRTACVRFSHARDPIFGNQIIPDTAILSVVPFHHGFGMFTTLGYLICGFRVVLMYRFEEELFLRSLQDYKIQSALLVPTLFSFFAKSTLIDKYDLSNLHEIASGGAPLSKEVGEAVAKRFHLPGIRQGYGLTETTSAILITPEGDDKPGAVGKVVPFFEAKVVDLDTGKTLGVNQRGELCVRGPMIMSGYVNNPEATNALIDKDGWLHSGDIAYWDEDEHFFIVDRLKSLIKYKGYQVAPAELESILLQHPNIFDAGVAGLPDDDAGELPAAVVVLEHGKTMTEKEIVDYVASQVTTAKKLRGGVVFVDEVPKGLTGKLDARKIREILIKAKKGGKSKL
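Purified P. pyralis luciferase (10nM final) with 10uM D-luciferin and 10uM ATP (Km levels) in 50mM Tris acetate pH 7.5, 10mM Mg acetate, 0.01% Tween-20, 0.05% BSA; qHTS 6-point titration, ~60 µM downward; luminescence read.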
NPC1 prom act = activates the NPC1 promoter. Huh7 NPC1 promoter luciferase reporter, 24 h. AID 485313. Potency, µM (titrated, usually from 9.22 µM), most hits filed as activators. 320,000 compounds, 2.4% hits; further: nearly all actives have a fitted effect of over 60% in size
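Luminescence from an NPC1 promoter-driven luciferase reporter in stably transfected Huh7 cells was measured after 24 h compound treatment at 37 °C, followed by 10 min ambient incubation with luciferase detection reagent.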
SMN2 splice up = increases expression of the SMN2 splice variant. 210,000 compounds, 2.8% hits. Potency, µM (series often up to 46.1 µM), actives largely listed as activators. AID 1458. HEK293 SMN2-luciferase splicing reporter, luminescence, 30-36 h; further: nearly all actives have a fitted effect of over 55% in size
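HEK293 cells carry an SMN2 minigene-luciferase reporter in which exon 7 inclusion puts luciferase in frame. Cells were seeded at 2000 cells/well, attached for 10-12 hours, then exposed to compounds for 30-36 hours at 37C before ONE-Glo luminescence.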
Rab9 prom act = activates the Rab9 promoter | Potency, µM (titrated, usually from 9.22 µM), hits mostly activators | 320,000 compounds, 2.8% hits | Huh7 Rab9 promoter-luciferase reporter, luminescence, 24 h | AID 485297; further: nearly all actives have a fitted effect of over 60% in size
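Promoter activation is measured as luciferase luminescence in Huh7 cells stably transfected with a Rab9 promoter–luciferase construct, following 24 h compound exposure at 37 °C and 10 min reagent incubation at ambient temperature.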
Hits are given with their value; i = inactive; ? = inconclusive; nt = no result shown; [ ] = dose if it differs, or a comment. The call rests on the fitted dose curve; in most records, active means well fitted curve in the direction sought with a large enough effect; inconclusive means small, poorly fitted or top-dose-only effect, or another doubt; inactive means no such curve, though single readings can be large; an effect the other way counts as inactive or inconclusive.

SMILES	Luc counter	FLuc modulator	NPC1 prom act	SMN2 splice up	Rab9 prom act
O=C(Nc1ccc(F)c(F)c1)c1ccc(-n2cncn2)c([N+](=O)[O-])c1	nt	i	i	nt	i
Cc1ccc(N(CC(=O)Nc2ccc(Cl)cc2)S(=O)(=O)c2cccc3nonc23)cc1	nt	i	nt	i	nt
O=C(NC(=S)Nc1ccccn1)c1ccccc1	nt	7.6µM	0.32µM	nt	0.13µM
C/C(=C\c1ccccc1)C(=O)NCCc1ccccc1	i	3.4µM	1.4µM	11µM	0.71µM
COC(=O)C1CCN(C(=O)CSc2ccccc2)CC1	i	i	i	i	i
O=S(=O)(CCSc1nc2ccccc2o1)c1nc2ccccc2s1	i	i	i	18µM	i
CCOC(=O)Nc1nnc(-c2cccc(OC)c2)s1	i	?	i	?	i
O=C(Nc1nccs1)c1ccc(-c2ccc(F)c(Cl)c2)o1	nt	6.01µM	?	nt	?
CCn1nc(-c2ccccc2)c(-c2ccccc2)c(C(=O)Nc2ccccc2C#N)c1=O	nt	i	nt	i	nt
CCc1ccc(NC(=O)Cn2c(=O)n(CCC(C)C)c(=O)c3cccnc32)cc1	nt	i	nt	i	nt
CC1(C)Cc2nc3sc(C(=O)NCCCO)c(N)c3cc2CS1	i	15µM	?	14µM	3.2µM
CCCOc1ccc(-c2nc(N3CCN(CC)CC3)c3ccccc3n2)cc1	nt	?	i	nt	i
CC(C)C(NC(=O)CN1C(=O)c2ccccc2S1(=O)=O)C(C)C	i	i	i	i	i
O=C(COC(=O)c1cc(Cl)ccc1O)c1ccc2c(c1)OCO2	nt	1.9µM	?	nt	i
Cc1ccc(S(=O)(=O)N(C)C)cc1NC(=O)COC(=O)/C=C/c1cnc2ccccc2n1	i	17µM	i	i	i
N#Cc1cccc(NCC(=O)Nc2ccc3c(c2)OCCO3)c1	i	6µM	0.63µM	13µM	0.4µM
COc1cc(SC)ccc1C(=O)Nc1c(C)cccc1C	i	i	i	i	i
O=C(N/N=C\c1cccc(F)c1)c1ccc(Cn2cc(Br)c([N+](=O)[O-])n2)o1	i	?	i	nt	i
Cc1c(C(=O)NC2CCCCC2C)oc2ccccc12 (centres undefined)	nt	13.5µM	i	nt	i
COc1cc(C(=O)Nc2nc3ccccc3[nH]2)cc(OC)c1OC	i	?	i	i	i
COC(=O)c1cc(/C=C/c2ccccc2)[nH]n1	nt	17µM	?	nt	?
Cc1ccc2nc(NC(=O)c3ccc(NS(=O)(=O)c4cccs4)cc3)sc2c1	i	12µM	i	i	i
Cc1cccc(N=Nc2c(O)[nH]c3ccc(Br)cc23)c1	nt	15µM	?	nt	i
COc1cc(/C=C2\C(=O)N(c3ccc(NC(C)=O)cc3)N=C2c2ccccc2)ccc1O	i	17µM	i	i	i
Cc1ccc(C(=O)Nc2cccc(Oc3ccccc3)c2)o1	i	19µM	i	i	?
SMILES	Luc counter	FLuc modulator	NPC1 prom act	SMN2 splice up	Rab9 prom act
COc1ccc(S(=O)(=O)N(CC(=O)NCc2ccc(C)cc2)c2ccc(Cl)cc2)cc1	nt	i	nt	i	nt
O=C(NNc1nc2ccccc2s1)Nc1ccccc1	i	?	3.2µM	14µM	?
COc1ccc(-c2cc3nc(C)c(CCC(=O)NC4CCCCC4)c(C)n3n2)c(OC)c1	nt	i	nt	i	nt
COc1cc2nc(NCCC(C)C)n3nc(-c4ccccc4)nc3c2cc1OC	nt	i	nt	i	nt
COC(=O)C(C(C)=O)C(NC(=O)OC(C)(C)C)c1ccccc1 (centres undefined)	i	nt	nt	i	nt
COc1ccc(NS(=O)(=O)c2cc(NC(=O)c3ccncc3)ccc2N2CCOCC2)cc1	i	i	i	7.94µM	i
COc1ccc(NC(=O)COC(=O)/C=C/c2ccc(OC)c(S(=O)(=O)N3CCOCC3)c2)cc1	i	i	i	i	i
Cc1cc(N/N=C/c2cccc(Br)c2)nc2ccccc12	i	4.8µM	3.2µM	13µM	?
COc1ccccc1NC(=O)Nc1ccc(C(=O)N2CCCCC2)cc1	nt	3µM	?	nt	0.89µM
NC1=NC(=Nc2ccc(Cl)cc2)c2ccccc21	i	7.6µM	i	i	i
COc1ccc(NC2C[C@H]3CCCC(=O)N4CC[C@@H](C2)[C@@H]34)cc1 (some centres undefined)	i	nt	nt	nt	nt
COC1=C(C(=O)c2ccccc2)C(=O)C2(CC=C(C)C)C[C@H](C(=O)OCC(F)(F)F)C(C)(C)[C@@]1(CC=C(C)C)C2=O (tested in a mixture with another compound)	i	nt	nt	i	nt
Cc1ccc(NC(=O)CN2C(=O)C(c3ccccc3)=NC23CCCCC3)cc1C	nt	i	nt	i	nt
